Results taken from PubChem BioAssay (NCI).
About 83,000 compounds went through this panel and 20% of them were active in at least one assay; those are over-represented in the sample as a whole.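 Cells were grown in 96-well plates and exposed to the test compound at a single concentration for 48 hours; results are reported as percent growth, with values below 10 considered active.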 Values without a mark were called inactive. Calls of active or inactive are those of the source.

test system: HS 578T breast; test: NCI-60 one-dose screen, 48 h (100 = growth as untreated, 0 = no growth, -100 = all killed); details: 10 µM unless noted

Row | SMILES | growth
1 | C=C1CCC2C3(C)COC(c4ccccc4Br)OC3CCC2(C)C1C/C=C1/C(=O)OCC1OC(C)=O (stereo not drawn) | -30.9% (active)
2 | CCOC(=O)C(=Cc1ccccc1F)C(=O)OCC | 104%
3 | Cn1c2ccccc2c2c3c(c4c5ccccc5n(CCCCCC#N)c4c21)C(=O)N(O)C3=O | 13%
4 | CC(=O)C1=C(O)C=C2Oc3c(C(=O)/C=C/c4c(Cl)cccc4Cl)c(O)c(C)c(O)c3[C@]2(C)C1=O | -18.1% (active)
5 | Oc1ccc(Nc2nccc(-c3ccc4ccccc4c3)n2)cc1 | 42.8%
6 | CCOC(=O)c1cnc2ccc(Br)cc2c1Nc1cccc(S(=O)(=O)NC)c1 | 95.8%
7 | CCN1CCN(Cc2ccc(NC(=O)Nc3nc4ccc(Oc5ccnc(C(=O)NC)c5)cc4s3)cc2C(F)(F)F)CC1 | -38.6% (active)
8 | O=c1c2c3c(sc2n2c(CCl)nnc2n1Cc1ccccc1)CCCC3 | -36.1% (active)
9 | COC(=O)[C@H](C(C)C)n1c(=O)c2cc(OC)c(OC)cc2c2cnc3[nH]ccc3c21 | 12.6%
10 | CC(=O)Oc1ccc(Nc2c3ccccc3nc3ccccc23)cc1 | 25.1%
11 | COc1cc(NCCCCN=C(N)NC(N)=NC(C)C)c2ncccc2c1 | 100%
12 | O=C(CNC1C2CC3CC(C2)CC1C3)Sc1nnc2sc3ccccc3n12 (stereo not drawn) | 89.5%
13 | COc1ccc(-c2c3c(nc4n[nH]c(-c5ccc(Cl)cc5)c24)-c2ccccc2C(=O)C3=O)cc1 | 7.1% (active)
14 | O=C(/C=C\c1ccc2ccccc2n1)c1cc(Cl)ccc1O | 95.1%
15 | O=C1c2cc3c(cc2-c2c1c1cc(Cl)c(Cl)cc1c(=O)n2CCCn1ccnc1)OCO3 | 66.7%
16 | CC1(C)CC(=O)C(c2c(-c3ccccc3)[nH]c3[nH]c(=S)[nH]c(=O)c23)=C(O)C1 | 123%
17 | O=C(CO[N+](=O)[O-])Nc1ccc(C(=O)/C=C/c2ccc(Cl)cc2)cc1 | 89.7%
18 | CN(C)c1ccc(/C=C\C2=[N+](C)c3ccccc3C2(C)C)cc1 | 9.83% (active)
19 | COc1ccc(CCN2CC=Cn3c2nc2ccccc2c3=O)cc1 | 37.9%

test system: NCI/ADR-RES ovarian; test: as above; details: 10 µM unless noted

Row | SMILES | growth
20 | CCC(c1ccccc1)C(CC)c1ccc(O)c(O)c1 (stereo not drawn) | 96.1%
21 | CN1CCN(c2ccc3nc(-c4ccc5nc(-c6ccc(OCCC(C)(C)C)cc6)[nH]c5c4)[nH]c3c2)CC1 | 88%
22 | NC(N)=Nc1ccc(S(=O)(=O)O)cc1 | 93.6%
23 | O=C(/C=C/c1cc2ccccc2[nH]c1=O)/C=C/c1cc2ccccc2[nH]c1=O | 57.2%
24 | Nc1ccc(Nc2nccc(-c3ccc4ccccc4c3)n2)cc1 | 18.4%
25 | C=C1CCC2C3(C)COC(c4ccc(OC)cc4Br)OC3CCC2(C)C1/C=C/C1=CCOC1=O (stereo not drawn) | 68.6%
26 | CCC(=O)Oc1ccc(/C(=C(\C)c2ccccc2)c2ccc(OCCN(CC)CC)cc2)cc1 | 93%
27 | CC(=O)/C(=C/c1cccc(Cl)c1)C(=O)c1ccccc1 | 75.8%
28 | NS(=O)(=O)c1ccc(-n2ncc3c(=O)[nH]c(CN4CCN(c5cc6c(cc5F)c(=O)c(C(=O)O)cn6C5CC5)CC4)nc32)cc1 | 94.4%
29 | COc1ccc(-c2nn(-c3ccccc3)cc2/C=C2\SC(=O)NC2=O)cc1 | 106%
30 | O=C(COc1cccc(/C=C2/Oc3ccccc3C2=O)c1)Nc1nccs1 | 83.3%
31 | CN1CCN(Cc2ccc(NC(=O)c3[nH]ncc3Nc3ncnc4sccc34)cc2)CC1 | 16.4%
32 | CC1=N/C(=C\c2cccc(Br)c2)C(=O)O1 | 107%
33 | COc1cc(C(=O)/C=C/c2c(C)n([O-])c3ccc(C)cc3[n+]2=O)cc(OC)c1OC | 81.2%
34 | CCN(CC)CC#CCOC(=O)[C@]1(C)CCC[C@@]2(C)[C@H]1CC(C=O)=C1C=C(C(C)C)CC[C@@H]12 | 70.9%
35 | C=C1CCC2C3(C)COC(c4ccccc4Br)OC3CCC2(C)C1C/C=C1/C(=O)OCC1OC(C)=O (stereo not drawn) | -3.45% (active)
36 | CCOC(=O)C(=Cc1ccccc1F)C(=O)OCC | 100%
37 | Cn1c2ccccc2c2c3c(c4c5ccccc5n(CCCCCC#N)c4c21)C(=O)N(O)C3=O | 12.2%
38 | CC(=O)C1=C(O)C=C2Oc3c(C(=O)/C=C/c4c(Cl)cccc4Cl)c(O)c(C)c(O)c3[C@]2(C)C1=O | -23.4% (active)
